The values below come from PubChem BioAssay (NCI).

Values joined by “and” are separate entries in the source; they are usually repeats but may differ in a detail not shown here. Identical values can stand only once. About 79,000 compounds went through this panel and 15% of them were active in at least one assay; those are over-represented in the sample as a whole. The source holds several records for some structures; these can differ, active in one and inactive in another. Active and inactive are the calls of the source. Cut-off read from the data, not from the text of the source: active = growth inhibition above about 70%; inactive = the rest.

The assay is described as follows: NCI Yeast Anticancer Drug Screen. Data for the bub3 strain (AID 167). The following applies: S. cerevisiae bub3 mutant strain, stronger effect = higher value. As to the method:
Growth inhibition of yeast strains with defined genetic alterations is measured as a screen for potential anti-cancer activity. Selected strains with alterations in DNA damage repair or cell cycle control were exposed to compounds and growth inhibition was measured relative to vehicle treated controls. The strain used in this assay is bub3

[1] abbreviates: at 5.0 µM (retest, dose inferred, filed as 0.5).
[2] abbreviates: at 50.0 µM (retest, dose inferred, filed as 5.0).

On to `Nc1ccccc1Oc1ccc(Cl)cc1Cl`, for which the growth inhibition under setting [1] was -18% (inactive), the growth inhibition under setting [2] is 95% (active) and the growth inhibition (at 50.0 µM) is 92.3% (active).
As for `CCC(C)(C)c1cc(O)c(C(C)(C)CC)cc1O`, the growth inhibition was 23% (inactive) under setting [1]; 91% (active) under setting [2]; 20.2% (inactive) and 92.3% (active) (at 50.0 µM).
As for `CC(C)(c1ccc(O)cc1)c1ccc(O)cc1`, the growth inhibition under setting [1] was 30% (inactive) and 5% (inactive); the growth inhibition under setting [2] is 45% (inactive) and 64% (inactive); the growth inhibition (at 50.0 µM) was 59.7% (inactive) and 81.1% (active).
For `COc1ccc(-c2c(C#N)c(-c3ccc(C)cc3)n(NS(=O)(=O)c3ccccc3)c(=O)c2C#N)cc1`, the growth inhibition reads like this: under setting [1], 47% (inactive); under setting [2], 56% (inactive); (at 50.0 µM) 39.6% (inactive).
In the same order, the values of `Oc1ccc(/C=N/NC(=S)NN2CCOCC2)nc1` are 46% (inactive), 93% (active) and 88.5% (active).
As to `O=[N+]([O-])c1ccc(N/N=C(/C=N/Nc2ccc([N+](=O)[O-])cc2)C(O)C(O)C(O)CO)cc1` (configuration not stated), the growth inhibition reads like this: under setting [1], 73% (active) and 90% (active); under setting [2], 98% (active); (at 50.0 µM) 98.2% (active) and 98.9% (active).
For `Cc1cc(NS(=O)(=O)c2ccc(N=Nc3cc(N=Nc4ccc(S(=O)(=O)Nc5cc(C)nc(C)n5)cc4)c4c(NC(=O)C(Cl)Cl)cccc4c3OC(=O)C(Cl)Cl)cc2)nc(C)n1` (tested in a mixture with another compound), the growth inhibition reads like this: under setting [1], 21% (inactive); under setting [2], 90% (active); (at 50.0 µM) -21.5% (inactive) and 77.2% (active).
Turning to `OC(c1nc2ccccc2[nH]1)C(O)C(O)C(O)c1nc2ccccc2[nH]1` (configuration not stated), the growth inhibition is -15% (inactive) under setting [1]; -28% (inactive) under setting [2]; -38.5% (inactive) and 44.8% (inactive) (at 50.0 µM).
For the compound `Nc1ccc(Cc2ccc(Br)cc2)cc1`, the growth inhibition reads like this: under setting [1], 30% (inactive); under setting [2], 98% (active); (at 50.0 µM) 98.8% (active).
`CCCc1cc(=O)oc2c3c(c4c(c12)OC(C)(C)CC4)O[C@@H](C)[C@H](C)[C@H]3O`: the growth inhibition reads like this: under setting [1], 0% (inactive); under setting [2], 92% (active); (at 50.0 µM) 16.3% (inactive) and 87.8% (active).
Turning to `CN(C)CCCN=c1c2ccccc2n(O)c2cccc([N+](=O)[O-])c12`, the growth inhibition is 9% (inactive) under setting [1], -10% (inactive) under setting [2] and 45.4% (inactive) (at 50.0 µM).
Turning to `O=C1C(CN2CCOCC2)CCCC1CN1CCOCC1` (configuration not stated), the growth inhibition by setting is: under setting [1], 0% (inactive); under setting [2], 95% (active); (at 50.0 µM) 1.05% (inactive) and 69.5% (inactive).
Consider `O=[N+]([O-])c1ccc(N/N=C/CC(O)(C(F)(F)F)C(F)(F)F)c([N+](=O)[O-])c1`, for which the growth inhibition by setting is: under setting [1], 13% (inactive); under setting [2], 98% (active); (at 50.0 µM) 86.4% (active).
With `COC(=O)c1nnn(-c2ccc(S(N)(=O)=O)cc2)c1N`, the growth inhibition is, setting by setting: under setting [1], -22% (inactive); under setting [2], -7% (inactive); (at 50.0 µM) -4.45% (inactive).
